Assay outcomes: PubChem BioAssay, National Center for Advancing Translational Sciences (NCATS)
The full list was thinned out, with hits kept by preference.
DT40 TDP1 CPT = DT40-hTDP1 cell growth loss with CPT; Potency, µM (titrated, usually from 46.2 µM), inactives show at the highest dose activity change, negative = growth inhibition, usual class: inhibitors; actives 12% (n = 420,000); chicken DT40 Tdp1-/-;hTDP1 cells + 20 nM CPT, ATP luminescence, 48 h; note: potency is the fitted concentration of half-maximal effect; nearly all actives have a fitted effect of over 55% in size
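Chicken DT40 Tdp1-/- cells stably complemented with human TDP1 were seeded at 400 cells/well in medium containing 20 nM camptothecin, exposed to pin-transferred compounds, and grown at 37 °C for at least 48 hr. Viability was read as ATP luminescence.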
DT40 TDP1 no CPT = qHTS for Inhibitors of human tyrosyl-DNA phosphodiesterase 1 (TDP1): qHTS in cells in absence of CPT; DT40 Tdp1-/- hTDP1 cells, no CPT, ATP luminescence, 48 h; Potency, µM (top dose mostly 46.2 µM), for inactives: top-dose activity change, negative = growth inhibition, actives largely listed as inhibitors; actives 15% (n = 420,000); note: potency is the fitted concentration of half-maximal effect; nearly all actives have a fitted effect of over 55% in size
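DT40 Tdp1-/-;hTDP1 cells, no CPT (DMSO vehicle only), 400 cells/well; compounds pin-transferred; ≥48 hr, 37 °C; CellTiter-Glo 30 min RT dark, luminescence read.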
IL-1B inflam inh = blocks inflammasome-driven IL-1 beta release | THP-1 LPS/ATP IL-1B secretion, AlphaLISA, 16 h; hits give low values | activity change, % at 57.5 µM | actives 4.7% (n = 360,000) | AID 743279; in the data active = activity change below about -50%; inconclusive = mostly about -30% to -49%
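THP-1 cells pretreated 1 hr with compounds (up to 57.5 uM final), then stimulated with LPS (250 ng/mL final) plus ATP (1.25 mM final); secreted IL-1B measured by AlphaLISA after 16 hr, decreased signal indicating inhibition.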
HT1080 IDH1KD tx = HT-1080 IDH1 knockdown cell toxicity (counter line); HT-1080 IDH1 knockdown viability, ATP luminescence, 48 h; Potency, µM (top dose mostly 46.1 µM), inactives show at the top dose activity, negative = toxicity, usual class: cytotoxic; actives 2% (n = 360,000); AID 686971;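 note: potency is the fitted concentration of half-maximal effect; 0% = DMSO wells and -100% = cell-free medium wells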
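IDH1KD HT-1080 cells, 750/well, RPMI + 5% FBS; compound pinned after 2 h settling; 48 h, 37 °C; CellTiter-Glo luminescence; % activity normalised to DMSO and no-cell wells; curves fitted, classed by r2 and efficacy.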
ALOX12 inh = ALOX12 (human) lipoxygenase inhibition | purified 12hLO, xylenol orange hydroperoxide absorbance | Potency, µM (titrated, usually from 108 µM), for inactives: top-dose activity change, negative = inhibition, most hits filed as inhibitors | P18054 | actives 1.1% (n = 580,000); note: potency is the fitted concentration of half-maximal effect
Target sequence (P18054 whole entry, looked up): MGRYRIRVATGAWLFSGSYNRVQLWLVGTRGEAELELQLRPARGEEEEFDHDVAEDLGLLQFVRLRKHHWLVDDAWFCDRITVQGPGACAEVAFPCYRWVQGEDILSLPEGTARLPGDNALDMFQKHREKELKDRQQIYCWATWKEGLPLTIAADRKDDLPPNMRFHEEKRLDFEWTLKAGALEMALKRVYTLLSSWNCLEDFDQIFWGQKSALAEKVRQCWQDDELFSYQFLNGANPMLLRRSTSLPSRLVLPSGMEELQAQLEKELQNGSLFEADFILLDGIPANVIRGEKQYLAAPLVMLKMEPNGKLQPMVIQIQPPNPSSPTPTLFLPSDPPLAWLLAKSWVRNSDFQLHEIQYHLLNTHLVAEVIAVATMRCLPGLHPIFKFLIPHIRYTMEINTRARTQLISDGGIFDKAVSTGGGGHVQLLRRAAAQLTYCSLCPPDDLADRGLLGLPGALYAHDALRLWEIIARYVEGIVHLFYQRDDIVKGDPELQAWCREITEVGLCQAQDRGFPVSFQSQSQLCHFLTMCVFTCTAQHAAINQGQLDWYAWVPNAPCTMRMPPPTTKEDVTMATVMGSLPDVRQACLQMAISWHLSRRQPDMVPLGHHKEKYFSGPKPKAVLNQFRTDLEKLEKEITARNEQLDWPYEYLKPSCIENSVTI
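Purified human 12hLO (150 nM final) in 25 mM Hepes, 0.01% Triton X-100, pH 7.0 was preincubated 15 min at room temperature with compound. Then 40 uM arachidonic acid was added, 30 min. Hydroperoxide was read by Fe-XO absorbance ratio 573/405 nm.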
HT1080-NT tox = kills 2HG-producing HT-1080-NT fibrosarcoma cells; HT-1080-NT fibrosarcoma viability, CellTiter-Glo ATP luminescence, 48 h; Potency, µM (highest dose often 46.1 µM), for inactives: at the top dose activity, negative = less viability, usual class: cytotoxic; actives 1.6% (n = 360,000);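 note: NT is the 2HG producing partner of a matched IDH1 knockdown line; potency is the fitted concentration of half-maximal effect; 0% = DMSO-treated cells and -100% = media-only wells without cells; nearly all actives have a fitted effect of over 55% in size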
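Compounds were tested in concentration-response format on HT-1080-NT cells for 48 hours at 37 degrees C. Cell viability came from CellTiter-Glo luminescence; curves were classified by r2, response magnitude and activity.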
An asterisk follows results filed as active; [ ] = another dose, or the depositor's remark. Unless noted, calls come from the whole dose curve; as a rule, active = well fitted curve in the direction sought with a large enough effect; inconclusive = small, poorly fitted or top-dose-only effect, or another doubt; inactive = no such curve, though single readings can be large; an effect the other way counts as inactive or inconclusive. Unless noted, % is set by controls: 0 for no effect and ±100 for the full control effect.

Cc1ccc(C(=O)c2sc(Nc3ccc(F)cc3)nc2N)c(C)c1 was read as DT40 TDP1 CPT 13µM*, DT40 TDP1 no CPT 15µM* and ALOX12 inh inconclusive.
For CC(SC1CCCC1)C(=O)Nc1cccc(Cl)c1Cl (stereo unspecified) the results were ALOX12 inh -20%.
Screening CCOc1ccc(-c2nnc(CCC(=O)NC(C)CC)c(=O)[nH]2)cc1 (stereo unspecified) returned ALOX12 inh 25%.
For CC(C)c1ccc(CN(Cc2ccco2)c2cnc(S(C)(=O)=O)nc2C(=O)Nc2ccccc2)cc1 the results were DT40 TDP1 CPT 18µM*, DT40 TDP1 no CPT 12µM* and ALOX12 inh -12%.
For Cc1ccc(CN2CCc3oc(C)c(C(=O)NC4CCCC4)c3C2)cc1 the results were ALOX12 inh 25µM*.
`Cc1ccccc1CNC(=O)c1ccc2c(c1)N(Cc1ccccc1)CCS2` gave DT40 TDP1 CPT inconclusive, DT40 TDP1 no CPT 21µM* and ALOX12 inh -16%.
`COc1cccc(CN2CCC(N3C(=O)C(OC)C34CCOCC4)CC2)n1` (stereo unspecified) gave ALOX12 inh 40%.
Screening O=C(Nc1cc(Cl)cc(Cl)c1)c1cc(S(=O)(=O)N2CCC3(CC2)OCCO3)ccc1F returned DT40 TDP1 CPT 21µM*, DT40 TDP1 no CPT inconclusive and ALOX12 inh -13%.
`CC(=O)c1ccc(Nc2nc(N3CCOCC3)nc(N3CCOCC3)n2)cc1` gave DT40 TDP1 CPT inconclusive, DT40 TDP1 no CPT -20%, IL-1B inflam inh -54*, HT1080 IDH1KD tx 11%, ALOX12 inh 0% and HT1080-NT tox 14%.
Screening O=C(/C=C/c1ccc(S(=O)(=O)N2CCOCC2)cc1)N1CCCCC1 returned DT40 TDP1 CPT -1%, DT40 TDP1 no CPT -24%, IL-1B inflam inh 0, HT1080 IDH1KD tx 15%, ALOX12 inh 8% and HT1080-NT tox 3%.
`Cc1cc(Cl)ccc1OCC(=O)NCCC(=O)O` gave DT40 TDP1 CPT -20%, DT40 TDP1 no CPT inconclusive, IL-1B inflam inh 10, HT1080 IDH1KD tx -1%[9.24 µM], ALOX12 inh 3% and HT1080-NT tox -19%.
`Cc1ccc(-n2c(SCC(N)=O)nc3c(c2=O)C2(CCCC2)Cc2ccccc2-3)cc1` gave DT40 TDP1 CPT -25%, DT40 TDP1 no CPT inconclusive, IL-1B inflam inh -63*, HT1080 IDH1KD tx -4%, ALOX12 inh -8% and HT1080-NT tox -6%.
`Cn1cc(CNCC2(COc3ccc(C(F)(F)F)cn3)C[C@@H](O)[C@@H](O)C2)cn1` (stereo partly specified) gave ALOX12 inh 18µM*.
`CSCCC(NC(=O)COc1ccccc1)C(=O)N(C)Cc1c(F)cccc1Cl` (stereo unspecified) gave DT40 TDP1 CPT 21µM*, DT40 TDP1 no CPT 12µM*, IL-1B inflam inh -6, HT1080 IDH1KD tx -4%, ALOX12 inh -19% and HT1080-NT tox -6%.
`CCCCc1ccc(NC(=S)Nc2ccc(Nc3ccc(OC)cc3)cc2)cc1` gave DT40 TDP1 CPT 18µM*, DT40 TDP1 no CPT 21µM*, IL-1B inflam inh 0, HT1080 IDH1KD tx inconclusive, ALOX12 inh 35µM* and HT1080-NT tox -8%.
Screening COc1ccc(OCC(=O)Nc2cc(NC(=O)c3ccco3)ccc2OC)cc1 returned DT40 TDP1 CPT -15%, DT40 TDP1 no CPT inconclusive, IL-1B inflam inh -55*, HT1080 IDH1KD tx -8%, ALOX12 inh 25% and HT1080-NT tox -2%.
Screening Cn1ccnc1C(NC(=O)c1cn(CCN)nn1)C1CC1 (stereo unspecified) returned ALOX12 inh 71%.
CCCCC(=O)NC(=S)Nc1nnn(CCC)n1 was read as DT40 TDP1 CPT 4.1µM*, DT40 TDP1 no CPT 5.8µM*, IL-1B inflam inh 23, HT1080 IDH1KD tx inconclusive, ALOX12 inh inconclusive and HT1080-NT tox -8%.
Screening CCOC(=O)c1cnc(-n2nc(C)cc2C)nc1NNc1nc(C)cc(C)n1 returned DT40 TDP1 CPT -4%, DT40 TDP1 no CPT -23%, IL-1B inflam inh 14, HT1080 IDH1KD tx 0%, ALOX12 inh inactive and HT1080-NT tox 2%.
`C[C@H](O)[C@@H]1C(=O)N2CCc3c([nH]c4ccccc34)[C@@H]2C[C@@H]1N(C)C(=O)Nc1cc(Cl)cc(Cl)c1` gave DT40 TDP1 CPT 29µM*, DT40 TDP1 no CPT inconclusive, IL-1B inflam inh inconclusive, HT1080 IDH1KD tx inconclusive, ALOX12 inh -11% and HT1080-NT tox 16µM*.
For COc1cccc(Cn2c(NCc3cccnc3)nc3c2c(=O)n(C)c(=O)n3C)c1 the results were DT40 TDP1 CPT 1µM*, DT40 TDP1 no CPT 1µM*, IL-1B inflam inh 24, HT1080 IDH1KD tx 5.2µM*, ALOX12 inh -7% and HT1080-NT tox 4.6µM*.
For O=C(OCc1cn([C@@H]2C[C@H](c3ccc(Cl)cc3)N(C(=O)c3cccs3)C[C@H]2O)nn1)c1ccccc1 the results were DT40 TDP1 CPT -5%, DT40 TDP1 no CPT inconclusive, IL-1B inflam inh -4, HT1080 IDH1KD tx -16%, ALOX12 inh -6% and HT1080-NT tox -19%.
Screening CN(Cc1ccccn1)C(=O)c1cc(COc2ccc(F)c(F)c2)on1 returned DT40 TDP1 CPT 18µM*, DT40 TDP1 no CPT inconclusive, IL-1B inflam inh -14, HT1080 IDH1KD tx -3%, ALOX12 inh 18% and HT1080-NT tox 0%.
`Cc1c(C(=O)N/N=C/c2cccnc2)sc(N)c1C#N` gave DT40 TDP1 CPT -18%, DT40 TDP1 no CPT -26%, IL-1B inflam inh -63*, HT1080 IDH1KD tx -6%, ALOX12 inh inactive and HT1080-NT tox 1%.
For COC(=O)c1c(C)[nH]c(O)c1C=Nc1ccc(C(C)C)cc1 the results were DT40 TDP1 CPT inconclusive, DT40 TDP1 no CPT 18µM*, IL-1B inflam inh -101*, HT1080 IDH1KD tx -4%, ALOX12 inh inconclusive and HT1080-NT tox 9%.
